Shiga toxin inh = Shiga toxin inhibition. inhibition, % at 38.7 µM. Vero cells, Shiga toxin protein synthesis inhibition reporter. AID 2315. 290,000 tested, 9.2% active; in the data active = inhibition mostly above about 28%, no sharp cut-off; inactive = mostly below about 43%; also: 0% is about no effect
Pf growth 96h = inhibits malaria parasite growth, 96 h; P. falciparum luciferase reporter growth, 96 h; 320,000 tested, 6.9% active; Potency, µM (titrated, usually from 28.7 µM), for the others: at the highest dose activity change, negative = inhibition, hits mostly inhibitors; AID 504834; also: potency is read from the fitted curve at half-maximal effect; % is scaled to controls: 0 for no effect and ±100 for the full control effect
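96 h incubation, 37 C, 5% CO2, of luciferase-reporter P. falciparum-infected RBCs (2% hematocrit, 0.05% parasitemia final) with test compounds; endpoint luminescence.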
Pf growth 48h = inhibits P. falciparum growth in the first generation, 48 h; P. falciparum luciferase growth in erythrocytes, 48 h; Potency, µM (doses to about 28.7 µM), for inactives: at the top dose activity change, negative = inhibition, hits mostly inhibitors; 310,000 tested, 5.9% active; AID 504832; also: potency is read from the fitted curve at half-maximal effect; % is scaled to controls: 0 for no effect and ±100 for the full control effect
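Luciferase-expressing P. falciparum in infected erythrocytes (2% hematocrit, 0.1% parasitemia final) in RPMI 1640/0.5% Albumax were exposed to compound for 48 hours at 37 C, 5% CO2; growth read as luminescence.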
NS1 inh = blocks influenza NS1 protein function | Potency, µM (doses to about 46.1 µM), without a hit: at the top dose activity, positive = more growth | 270,000 tested, 0.4% active; calls by dose curve; also: potency is read from the fitted curve at half-maximal effect; actives are rising curves; nearly all actives have a fitted effect of over 50% in size
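Recovery from NS1-induced slow growth read by OD600 in budding yeast switched to galactose assay medium (pH 6.0, -URA) at 1:100 dilution. Compound 23 nl per well; the matching strain lacking NS1 serves as control.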
Cycloheximide cs = affects cycloheximide protein synthesis inhibition readout, counter-screen. AID 2314. cell reporter, cycloheximide protein synthesis inhibition counterscreen. max response, %. 300,000 tested, 12% active; in the data active = max response mostly above about 13%, no sharp cut-off; inactive = mostly below about 14%; also: read at 38.3 µM for the half of the compounds with a filed dose; 0% is about no effect
Flu NS1 inh = validation of influenza NS1 protein function inhibitors. influenza NS1 function cell assay, 15-point titration. AID 492980. 1,400 tested, under 10 active. shares compounds with NS1 inh. activity change, negative = inhibition, % at 32.9 µM; calls by dose curve; also: 0% is about no effect
PR8 titer = influenza NS1 inhibitors: inhibition of influenza A/PR/8/34 replication. shares compounds with NS1 inh. MDCK infected influenza A/PR/8/34, virus titer TCID50; hits give low values. virus titer (log TCID50), log10 TCID50 at 5 µM. 95 tested, 30% active. AID 504647; call rule not given here
Active calls of the source: *; [ ] = remark or other dose. Shown are actives, neighbours in structure and some others; about 21% of the full set was active somewhere. Unless noted, calls follow the shape of the dose curve; as a rule, active = well fitted inhibition curve with a large enough effect; inconclusive = small, poorly fitted or top-dose-only effect, or another doubt; inactive = no such curve, though single readings can be large or run the other way.

For COc1ccccc1Nc1nc(N)nc(CSC(=S)N2CC(C)CC(C)C2)n1 (configuration not stated) the results were Shiga toxin inh 18.3, Pf growth 96h 10.4µM*, Pf growth 48h inconclusive, NS1 inh 10µM*, Cycloheximide cs 10.2 and Flu NS1 inh inconclusive.
CCNC(=S)NCc1ccc2[nH]c(C)cc2c1 was read as Shiga toxin inh -3.5, Pf growth 96h -25.5%, Pf growth 48h 35.8%, NS1 inh 11.2µM*, Cycloheximide cs 2.6 and Flu NS1 inh 20.2.
Screening c1ccc(Nc2cc(Nc3ccccc3)[nH]n2)cc1 returned Shiga toxin inh -12.4, Pf growth 96h 104.2%, Pf growth 48h -15.9%, NS1 inh 4.47µM*, Cycloheximide cs -1.8 and Flu NS1 inh -5.3.
`Cc1cc(C)cc(N(C(=O)CNS(=O)(=O)c2ccccc2)C(C(=O)NCc2ccccc2)c2ccc(C)o2)c1` (configuration not stated) gave Shiga toxin inh 5.9, Pf growth 96h 37.8%, Pf growth 48h inconclusive, NS1 inh 10µM*, Cycloheximide cs 4.7 and Flu NS1 inh -1.1.
`CC1CCCN(c2nc3c(c(=O)[nH]c(=O)n3C)n2CCCc2ccccc2)C1` (configuration not stated) gave Shiga toxin inh -6.7, Pf growth 96h inconclusive, Pf growth 48h inconclusive, NS1 inh -57.0% and Cycloheximide cs 6.3.
Screening CCc1c(C)nn(C(=O)/C(C#N)=C\N(C)C)c1C returned Shiga toxin inh 26.9, Pf growth 96h -54.9%[1.15 µM], Pf growth 48h 7.9%, NS1 inh 4.7% and Cycloheximide cs -4.6.
For O=c1c2ccccc2nc(-c2ccco2)n1/N=C/c1ccccc1O the results were Shiga toxin inh -31.8, Pf growth 96h 11.0%, Pf growth 48h inconclusive, NS1 inh 6.6% and Cycloheximide cs 1.6.
COc1ccc(-c2csc(Nc3ccc(S(=O)(=O)Nc4cc(OC)nc(OC)n4)cc3)n2)cc1 was read as Shiga toxin inh -5.3, Pf growth 96h 14.7µM*, Pf growth 48h 29.0%, NS1 inh 12.6µM*, Cycloheximide cs -2.3, Flu NS1 inh 19.8 and PR8 titer 8.
`COC(=O)C1=Nc2ccccc2/C1=C\c1c(O)n(-c2ccc(Br)cc2)c(=O)[nH]c1=O` gave Shiga toxin inh -12.7, Pf growth 96h 8.3%, Pf growth 48h 13.8%, NS1 inh 10µM*, Cycloheximide cs 1.4 and Flu NS1 inh -35.0.
`Cc1nc(NC(=O)c2ccccc2)sc1-c1csc(Nc2ccc(Cl)cc2)n1` gave Shiga toxin inh 28.3, Pf growth 96h 10.4µM*, Pf growth 48h inconclusive, NS1 inh 5.01µM*, Cycloheximide cs 10.0 and Flu NS1 inh 1.2.
Screening COCC(=O)N(C)c1nnc(-c2ccc([N+](=O)[O-])cc2)s1 returned Shiga toxin inh 34.3, Pf growth 96h 0.0%, Pf growth 48h 36.5%, NS1 inh 7.6% and Cycloheximide cs -1.7.
COc1ccc(CNC(=O)CCCCCn2c(SCC#N)nc3cc4c(cc3c2=O)OCO4)cc1 was read as Shiga toxin inh -8.1, Pf growth 96h 1.3%, Pf growth 48h inconclusive, NS1 inh 11.2µM*, Cycloheximide cs 5.7 and Flu NS1 inh -16.2.
For COc1ccc(CNCc2ccc([N+](=O)[O-])cc2)cc1OC the results were Shiga toxin inh 1.4, Pf growth 96h 17.5%, Pf growth 48h 6.9%, NS1 inh 12.4% and Cycloheximide cs -2.8.
CN1Cc2c(N3CCOCC3)nc3sc(C#N)c(N)c3c2CC1(C)C was read as Shiga toxin inh -7.7, Pf growth 96h inconclusive, Pf growth 48h inconclusive, NS1 inh -4.8% and Cycloheximide cs -2.0.
For Cc1cccc(NC(=S)/N=C(\N)Nc2nc(C)c3ccccc3n2)c1 the results were Shiga toxin inh 49.9, Pf growth 96h 10.4µM*, Pf growth 48h -2.0%, NS1 inh 10µM*, Cycloheximide cs 29.8* and Flu NS1 inh -37.0.
Screening CCOC(=O)C1=C(C)N(CCCCCC(=O)O)C(=O)NC1c1ccc(Br)cc1 (configuration not stated) returned Shiga toxin inh -8.6, Pf growth 96h 51.1%, Pf growth 48h -5.7%, NS1 inh -2.7% and Cycloheximide cs -3.0.
Screening Cc1cc(N2C(=O)C(O)=C(C(=O)c3ccc(C)o3)C2c2cccs2)no1 (configuration not stated) returned Shiga toxin inh 7.0, Pf growth 96h inconclusive, Pf growth 48h -5.1%, NS1 inh 11.2µM*, Cycloheximide cs 1.3 and Flu NS1 inh -25.7.
`c1csc(Cc2nc(-c3ccc(-n4cccc4)cc3)no2)c1` gave NS1 inh 8.4%.
For O=C(CCC(=O)c1ccc(F)cc1)Nc1cccc(C(F)(F)F)c1 the results were Shiga toxin inh -11.3, Pf growth 96h 44.1%, Pf growth 48h 3.8%, NS1 inh 3.6% and Cycloheximide cs -1.3.
`CC(NC(=O)COC(=O)CNC(=O)C1CCCCC1)c1ccccc1` (configuration not stated) gave Pf growth 96h -4.6% and Pf growth 48h -7.3%.
`O=C(c1ccc(Cl)c(Cl)c1)N1CCC(=O)N(C(COCc2cccc(Cl)c2)Cc2ccccc2)CC1` (configuration not stated) gave Shiga toxin inh -14.0, Pf growth 96h -102.9%, Pf growth 48h -69.4%, NS1 inh 22.4µM*, Cycloheximide cs -5.3 and Flu NS1 inh 1.1.
CN(C)c1ccc(NC(=O)C(=O)C2C(=O)Nc3ccccc32)cc1 (configuration not stated) was read as Shiga toxin inh 10.5, Pf growth 96h 49.7%, Pf growth 48h 51.4%, NS1 inh 0.0% and Cycloheximide cs -0.4.
Screening CCCCNS(=O)(=O)c1ccc(OCC(=O)OC)cc1 returned Shiga toxin inh 9.2, Pf growth 96h -0.2%, Pf growth 48h 0.4%, NS1 inh 7.4% and Cycloheximide cs -1.8.
Screening Cc1n[nH]c(C)c1CCc1nc2c3ccccc3nc(SCC(N)=O)n2n1 returned Shiga toxin inh 3.8, Pf growth 96h inconclusive, Pf growth 48h 48.6%, NS1 inh 3.16µM*, Cycloheximide cs 3.2 and Flu NS1 inh -7.0.
CC1(C)C(=O)Nc2ccccc2N1C(=O)CSc1ncccn1 was read as Shiga toxin inh -11.3, Pf growth 96h 15.2%, Pf growth 48h -11.8% and Cycloheximide cs 0.9.
For COc1ccc(C(=O)OCC(=O)c2ccc(CNC(C)=O)s2)cc1 the results were Pf growth 96h inconclusive and Pf growth 48h 23.1%.
For COCC(=O)Nc1ccc2nc3n(c(=O)c2c1)CCCCC3 the results were Shiga toxin inh 12.6, Pf growth 96h -10.3%, Pf growth 48h 16.1%, NS1 inh inconclusive, Cycloheximide cs 12.4* and Flu NS1 inh -5.2.
Screening COc1ccc(C(C[N+](=O)[O-])c2c(-c3ccccc3)cc3ccccn23)cc1OC (configuration not stated) returned Shiga toxin inh -12.4, Pf growth 96h inconclusive, Pf growth 48h inconclusive, NS1 inh -71.1% and Cycloheximide cs -0.8.

Source: PubChem BioAssay
